Data as given in PubChem BioAssay AID504766 (The Scripps Research Institute Molecular Screening Center, 2011).
Out of some 340,000 compounds screened, about 3,400 (1%) were called active. This is one part of a sample in which actives are shown more often than they occur.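 Rule for the calls: active = inhibition above the mean over all tested compounds plus 3 SD (cut at about 4.2% in these data); inactive = the rest.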

molecular target: Nuclear receptor subfamily 0 group B member 1 (Homo sapiens) (UniProt P51843); experiment: relief of DAX1 transcriptional repression – cell-based, HEK293, Gal4-DAX1, luciferase luminescence, primary screen (AID 504766); settings: HEK293 Gal4-DAX1 luciferase reporter, at 6.75 µM, active compounds read high;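 note: 0% = DAX1-transfected cells with DMSO and 100% = empty-vector control cells with DMSO; inhibition shows as a rise in luminescence from relieved DAX1 repression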
Sequence (P51843 207-470 limits assumed): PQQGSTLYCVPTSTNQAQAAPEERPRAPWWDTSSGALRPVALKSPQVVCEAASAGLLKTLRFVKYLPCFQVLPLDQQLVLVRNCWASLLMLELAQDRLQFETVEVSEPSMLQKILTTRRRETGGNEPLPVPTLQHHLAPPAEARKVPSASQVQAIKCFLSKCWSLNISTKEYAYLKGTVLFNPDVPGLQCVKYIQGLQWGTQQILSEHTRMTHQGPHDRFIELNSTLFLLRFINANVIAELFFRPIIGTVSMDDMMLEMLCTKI

inhibition, active:
COC(=O)C1NN=C(C(=O)c2ccc(Br)cc2)C1c1cccc(Br)c1 (stereo unspecified) 5.4%
CCn1c(SCC(=O)Nc2ccc3c(c2)OCCO3)nnc1-c1ccncc1 6.79%
N#Cc1c(C(F)(F)F)cc(-c2ccc(Cl)cc2)nc1SCC(=O)O 4.58%
Nc1ccc(-c2nnc(-c3ccccc3)o2)cc1 4.37%
COc1ccc(NC(=O)C2COc3ccccc3O2)cc1 (stereo unspecified) 5.29%
CC(C)=NN1C(=O)c2ccccc2NC1(C)C 5.58%
COc1ccc(N2CCN(C(=O)C3CCN(S(=O)(=O)c4ccc(C)cc4)CC3)CC2)cc1 7.45%
Cc1ccc(Nc2nc(N)nc(CSc3nnc(C)s3)n2)cc1 4.29%
Cc1nc2c(ncn2-c2ccccc2)c(=O)n1NC(=O)CN1CCCC1 8.39%
O=C(/C=C/c1cnc2ccccc2n1)NC1CCCCCC1 4.47%
N#Cc1c(NC(=O)C2CCCO2)sc2c1CCCCC2 (stereo unspecified) 4.7%
c1ccc(-c2c[nH]c(-c3ccccc3)c2)cc1 4.28%
CC12C(=O)N(n3cnnc3)C(=O)C1C1C=CC2C1 (stereo unspecified) 5.77%
COC(=O)C1C(=O)c2c([nH]c(C(=O)OCCSC)c2C)CC1C (stereo unspecified) 5.56%
COC(=O)C(C)NC(=O)COc1ccc2ccccc2c1 (stereo unspecified) 4.35%
CCCN(C(=O)CSc1nnnn1C)c1c(N)n(Cc2ccccc2)c(=O)[nH]c1=O 5.42%

inhibition, inactive:
O=C(COC(=O)c1cncc(Br)c1)Nc1ccc(S(=O)(=O)N2CCOCC2)cc1 1.32%
CCOC(=O)C(NC(C)=O)C(=O)Nc1ccc(OC)cc1 (stereo unspecified) 1.97%
COc1ccc(-c2csc3nc(-c4ccccc4F)oc(=O)c23)cc1OC -1.37%
CCOC(=O)C[C@H]1c2ccc(C(F)(F)F)cc2S(=O)(=O)N1c1ccccc1 0.49%
C[C@H]1CN(c2ccc(Br)cc2)C(=O)[C@@H]1CC(=O)Nc1ccc(Br)cc1 0.61%
Cn1c(CNc2nc(-c3ccccc3)cs2)nnc1SCC(=O)c1ccccc1 -1.22%
Cc1ccc(-c2ccc(CN3C(C(C)C)C(=O)N(Cc4cn(CCC5OCCCO5)nn4)CCS3(=O)=O)cc2)cc1 (stereo unspecified) -0.79%
O=NN(CCCl)C(=O)NCCc1cccc[n+]1[O-] 0.77%
Cn1c(CCN2CCN(c3ccccn3)CC2)nc2cc(NS(=O)(=O)c3ccc(F)cc3)ccc21 0.29%
COc1ccc(NC(=O)N(C)C[C@@H]2OCc3cn(nn3)CCCC(=O)N([C@H](C)CO)C[C@H]2C)c(OC)c1 -0.22%
COCCNC(=O)COc1ccc(N(C)S(=O)(=O)c2ccc3ccccc3c2)cc1 -1.92%
Cc1csc(=O)n1CCC(=O)OCC(=O)Nc1ccc(N2CCOCC2)cc1 0.99%
O=C(Nc1ccc(S(=O)(=O)N2CCCCC2)cc1)C1CC(=O)N(c2ccc(F)cc2)C1 (stereo unspecified) -1.03%
O=C(CN1C(=O)NC2(CCCCCC2)C1=O)NCc1ccc(F)cc1 -0.55%
CCCCCC(=O)N1C[C@H](O)[C@@H](n2cc(COC(=O)c3ccccc3)nn2)C[C@@H]1c1ccc(C)cc1 0.45%
COc1ccccc1OCCNC(=O)CCNC(=O)c1ccccc1Cl 0.98%
O=S(=O)(c1cccc(C(F)(F)F)c1)N1c2ccccc2-n2cccc2C1c1cccnc1 (stereo unspecified) 0.07%
CC(=O)Nc1c(-c2ccc(C)cc2)nc2ccc(Cl)cn12 0.08%
NC(=S)NN=Cc1ccc(OC(=O)COc2cc(Cl)c(Cl)cc2Cl)cn1 -2.71%
Cc1ccc(S(=O)(=O)N2C[C@@H](C)[C@]3(C2)[C@H](O)[C@H](OC(=O)NCc2ccccc2)C[C@H]2C(=O)N(c4ccccc4)C(=O)[C@H]23)cc1 0.21%
CC(Sc1ncnc2c1cnn2-c1ccccc1)C(=O)Nc1ccc(N2CCOCC2)cc1 (stereo unspecified) -0.48%
O=C(OCc1ccccc1)N1CCC2CC1c1ccc(-c3ccc4c(c3)OCO4)cc12 (stereo unspecified) 0.14%
CC(C)NC(=O)Nc1ccc2c(c1)C(=O)N([C@H](C)CO)C[C@H](C)[C@@H](CN(C)Cc1ccc(C(F)(F)F)cc1)OCCCC[C@@H](C)O2 0.43%
COc1ccc(OCc2n[nH]c(=S)n2N)cc1 0.95%
O=C(OCc1cn([C@H]2C[C@H](c3ccccc3)N(C(=O)c3cccs3)C[C@@H]2O)nn1)c1ccccc1 -0.83%
C/C(=N\NC(=S)NC1CCCCC1)c1ccc(C)o1 0.98%
O=C(Cc1c(O)c2ccccc2[nH]c1=O)NCc1ccccc1 1.32%
COc1ccc(NC(=O)CN2C(=O)NC(C)(c3ccccc3)C2=O)cn1 (stereo unspecified) 1.1%
C[C@@H]1CN([C@@H](C)CO)S(=O)(=O)c2ccc(-c3ccc(C(=O)N(C)C)cc3)cc2O[C@@H]1CN(C)Cc1ccccc1C(=O)O 3.37%
COc1ccc(NC2CCCN(C(=O)c3ccccc3-c3ncc[nH]3)C2)cc1 (stereo unspecified) -0.18%
C#Cc1cc(N2CCN(C(=O)c3ccoc3)CC2)n2nc(-c3cccc(Cl)c3)cc2n1 -0.19%
C[C@@H]1CN([C@H](C)CO)C(=O)CCCn2cc(nn2)CO[C@H]1CN(C)S(=O)(=O)c1ccc(Oc2ccccc2)nc1 0.73%
Cc1noc(C)c1S(=O)(=O)N(C)C[C@H]1OCCCC[C@@H](C)Oc2ccc(NC(=O)CCCN(C)C)cc2C(=O)N([C@H](C)CO)C[C@@H]1C 0.48%
Cc1cc(C)c2c(=O)n3c(nc2c1)C(CC(C)C)NC(=O)c1cc2ccccc2cc1-3 (stereo unspecified) 0.81%
CCOC(=O)C(=Cc1ccccc1)C(=O)c1ccccc1 -1.17%
O=C(CN1CCN(Cc2ccccc2)CC1)NC(c1ccccc1)c1ccccc1 -1.74%
O=C(COC(=O)c1ccc(O)cc1O)c1ccc2c(c1)OCCO2 -0.46%
CC(NC(=O)C1CCC(CNc2c(N3CCOCC3)c(=O)c2=O)CC1)c1ccccc1 (stereo unspecified) 0.2%
O=[N+]([O-])c1ccc(C(S(=O)(=O)Cc2ccccc2)S(=O)(=O)Cc2ccccc2)cc1 1.99%
CN1CCN(c2nc(Nc3ccc(O)cc3)nc3ccccc23)CC1 0.71%
Cc1nc(-c2ccccc2)sc1C(=O)/C=C/N(C)C 3.31%
Cn1c(CSCC(=O)Nc2ccccc2)nnc1SCc1ccccc1 -0.77%
CCn1c(SCC(=O)N2CCCC2=O)nc2ccccc21 1.3%
N#Cc1c(NC(=O)CCCl)sc2c1CCCCC2 1.1%
CC(OC(=O)c1cccnc1Cl)C(=O)NC1CCCCC1 (stereo unspecified) 2.75%
CC1=C(C(=O)N2CCOCC2)CC(CC(=O)NCc2ccco2)C(=O)N1Cc1ccc(F)cc1 (stereo unspecified) 1.82%
COc1ccc(C=C2CCC3C(CCCC34OCCO4)C2=O)cc1 (stereo unspecified) 1.37%
O=C(COC(=O)c1ccc(S(=O)(=O)Nc2ccccc2)cc1)NCC1CCCO1 (stereo unspecified) -0.38%
CCN1CCN(CCNC(=O)c2ccc3c(c2)NC(=O)/C(=C\c2cccc(Cl)c2)S3)CC1 -0.42%
C[C@H]1CN([C@@H](C)CO)C(=O)CCCn2cc(nn2)CO[C@@H]1CN(C)C(=O)Nc1ccccc1 1.03%
Cc1ccc(Cc2c(-c3ccccc3)nc3ccc(Cl)cn23)cc1 -0.15%
Cc1ccc(Cc2c(-c3ccc(C)cc3)nc3c4ccccc4ccn23)cc1 0.53%
CN(C)/C=C(/C(=O)c1ccccc1)S(=O)(=O)c1ccc(Cl)cc1 -0.08%
COC(=O)N(C)C[C@@H]1OCc2cnnn2CCCC(=O)N([C@@H](C)CO)C[C@@H]1C 1.06%
COc1cc2sc(C)nc2cc1C -1.73%
O=Cc1cn(CCOc2ccc(F)cc2)c2ccccc12 -0.3%
O=C(Nc1ccc(N2CCOCC2)cc1)c1ccc2c(c1)OCO2 1.98%
CC(=O)Nc1cccc(C(=O)OCN2C(=O)c3ccccc3C2=O)c1 0.92%
COc1ccc2c(CC(=O)OCC(=O)Nc3ccccc3[N+](=O)[O-])coc2c1 0.79%
O=C(Nc1cccc(C(=O)O)c1)/C(=C\c1ccccc1)NC(=O)c1ccc(Br)o1 1.84%
Cn1nc(-c2ccccc2)c2cc([N+](=O)[O-])ccc21 0.55%
COc1cc(-c2nnc(NC(=O)CS(=O)(=O)c3ccc(Cl)cc3)o2)cc(OC)c1OC 0.2%
N#CC1(Nc2ccc3c4c(cccc24)CC3)CCCCC1 -0.16%
Cn1nnc(NC(=S)NC(=O)c2ccccc2)n1 0.45%
CCOc1ccc(S(=O)(=O)NCCC(=O)NNC(=O)c2ccc(F)cc2)cc1 1.04%
COc1ccc(CCNC(=O)CN(c2ccccc2)S(=O)(=O)c2ccccc2)cc1 -1.2%
NS(=O)(=O)c1ccc(CNC(=O)c2cc(S(=O)(=O)N3CCOCC3)ccc2N2CCCC2)cc1 -0.73%
CNC(=O)c1ccc(CN(C)C(=O)c2cc(C3CC3)nc3c2cnn3C(C)C)cc1 0.25%
N#Cc1ccccc1NC(=O)c1ccc2c(c1)OCO2 2.82%
COc1cc(NC(=O)CSc2nnc3ccc(-c4ccncc4)nn23)cc(OC)c1 0.29%
COCOCCn1cc(CN2CCS(=O)(=O)N(Cc3ccc(-c4cccc(N(C)C)c4)cc3)C(CC(C)C)C2=O)nn1 (stereo unspecified) 2.25%
Brc1ccccc1C1N=C(c2ccccc2)NO1 (stereo unspecified) 1.91%
O=C(Nc1cc(S(=O)(=O)N2CCOCC2)ccc1Cl)c1cc(=O)c2ccccc2o1 -1.1%
O=C(NNC(=O)c1ccc2ccccc2c1)c1ccc(Cl)cc1 -1.29%
CC(=O)c1ccc(NC(=O)CSC(=S)N2CCCC2)cc1 -0.17%
